# Results as given in PubChem BioAssay AID623880 (Broad Institute, 2012).
# Entries with a potency or affinity are not part of this list. Active and inactive are the calls of the source.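 The calls were made as follows: active = compounds lowering HDL dye uptake whose fitted half-effect dose is at most twice the top valid dose; inconclusive = flat curve with moderate signal loss, or poor fit; inactive = the rest.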
# Target: Scavenger receptor class B member 1 (Mus musculus) (UniProt Q61009)
# Test: mouse SR-BI DiI-HDL transfer blockers – ldlA[mSR-BI] CHO cells, fluorescence plate reader, dry powder, set 9, dose response (AID 623880)
# Sequence of Scavenger receptor class B member 1 (Mus musculus) (Q61009 whole entry, looked up): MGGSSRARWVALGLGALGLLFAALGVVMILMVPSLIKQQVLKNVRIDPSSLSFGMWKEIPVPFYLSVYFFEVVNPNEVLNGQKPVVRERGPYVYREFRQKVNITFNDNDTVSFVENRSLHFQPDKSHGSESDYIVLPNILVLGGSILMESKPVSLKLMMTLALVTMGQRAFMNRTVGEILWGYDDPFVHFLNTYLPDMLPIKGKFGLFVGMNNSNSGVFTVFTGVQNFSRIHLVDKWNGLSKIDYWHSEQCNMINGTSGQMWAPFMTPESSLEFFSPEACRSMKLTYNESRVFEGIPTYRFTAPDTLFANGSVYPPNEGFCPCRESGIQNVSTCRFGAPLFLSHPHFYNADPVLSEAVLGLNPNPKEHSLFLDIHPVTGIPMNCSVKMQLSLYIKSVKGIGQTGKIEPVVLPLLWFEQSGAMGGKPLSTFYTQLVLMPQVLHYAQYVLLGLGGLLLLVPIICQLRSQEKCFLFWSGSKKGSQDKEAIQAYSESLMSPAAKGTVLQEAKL
smiles,measurement,value
Cc1ccc(OCc2cc(C(=O)N3CCCC(O)C3)no2)cn1 (stereo unspecified),outcome,inactive
